# Rows were chosen to be rich in hits. Some 19% of all compounds tested hit in one or more screens of this group.
# LASV entry inh – blocks Lassa virus binding to or entry into cells; Lassa virus pseudotype entry inhibition, cell reporter; Potency, µM (doses to about 37.9 µM), for inactives: at the top dose activity change, negative = inhibition, most hits filed as inhibitors; 1.2% of 300,000 active; AID 540256; calls by dose curve; tested in HEK293 cells; note: potency is the fitted concentration of half-maximal effect; % is set by controls: 0 for no effect and ±100 for the full control effect; nearly all actives have a fitted effect of over 50% in size
# Pf growth 96h – inhibits malaria parasite growth, 96 h; P. falciparum luciferase reporter growth, 96 h; Potency, µM (titrated, usually from 28.7 µM), for inactives: at the top dose activity change, negative = inhibition, actives largely listed as inhibitors; 6.9% of 320,000 active; AID 504834; note: potency is the fitted concentration of half-maximal effect; % is set by controls: 0 for no effect and ±100 for the full control effect
#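 Cell-based qHTS: luciferase-tagged P. falciparum in erythrocytes (2% hematocrit, 0.05% parasitemia final) incubated with compounds for 96 hours, 37 C, 5% CO2; luciferase detection reagent then added and luminescence measured.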
# Marburg entry inh – inhibitors of Marburg virus binding or cell entry; 1.8% of 300,000 active; Marburg virus pseudotyped entry inhibition, cell reporter; AID 540276; Potency, µM (top dose mostly 37.8 µM), for the others: at the highest dose activity change, negative = inhibition, hits mostly inhibitors; calls by dose curve; tested in HEK293 cells; note: potency is the fitted concentration of half-maximal effect; % is set by controls: 0 for no effect and ±100 for the full control effect
# CHX counter – counter-screen hit for Shiga toxin inhibitors, cycloheximide. cell reporter, cycloheximide protein synthesis inhibition counterscreen. max response, %. 12% of 300,000 active. AID 2314; in the data active = max response mostly above about 13%, no sharp cut-off; inactive = mostly below about 14%; note: read at 38.3 µM for the half of the compounds with a filed dose; 0% is about no effect
# Pf growth 48h – inhibits P. falciparum growth in the first generation, 48 h; P. falciparum luciferase growth in erythrocytes, 48 h; Potency, µM (top dose mostly 28.7 µM), for the others: top-dose activity change, negative = inhibition, hits mostly inhibitors; AID 504832; 5.9% of 310,000 active; note: potency is the fitted concentration of half-maximal effect; % is set by controls: 0 for no effect and ±100 for the full control effect
#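 In quantitative HTS format, infected erythrocytes bearing luciferase-reporter parasites were treated for a single generation at 37 C. Luminescence after adding detection reagent served as the growth measure.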
# Shiga toxin inh – blocks Shiga toxin action in Vero cells | inhibition, % at 38.7 µM | Vero cells, Shiga toxin protein synthesis inhibition reporter | 9.2% of 290,000 active | AID 2315; in the data active = inhibition mostly above about 28%, no sharp cut-off; inactive = mostly below about 43%; note: 0% is about no effect
# * = called active by the depositor; u = inconclusive; x = not tested or not shown; + = active, no number; [ ] = another dose, or the depositor's remark. Unless noted, calls come from the whole dose curve; as a rule, active = well fitted inhibition curve with a large enough effect; inconclusive = small, poorly fitted or top-dose-only effect, or another doubt; inactive = no such curve, though single readings can be large or run the other way.
SMILES,LASV entry inh,Pf growth 96h,Marburg entry inh,CHX counter,Pf growth 48h,Shiga toxin inh
COC(=O)c1sc(NC(=O)CSc2nnc(C(C)C)n2C)nc1C,2%,233%,-2%,-2,-3%,-4
O=C(CCNS(=O)(=O)c1ccc(Cl)cc1)OCC(=O)N1CCN(C(=O)c2ccco2)CC1,2%,12%,-3%,x,6%,x
Cc1nn(CCCC(=O)NCCCN2CCN(C)CC2)c(=O)c2c1sc1ccccc12,x,0%,x,-2,-3%,-3
O=C(COC(=O)Cc1cccs1)Nc1ccccc1,-10%,19%,21%,-1,2%,-4
O=C(Cn1c(C(=O)N2CCc3ccccc3C2)cc2sccc21)c1ccccc1,-26%,-5%,-19%,-3,15µM*,-4
CCc1cc2c(SCc3ccc(C(=O)OC)o3)ncnc2s1,-24%[46.1 µM],6%,-5%[46.1 µM],-2,2%,-9
Cc1cc(/C=C2/NC(=O)NC2=O)c(C)n1C,-25%,4.7µM*,-25%[46.1 µM],4,13%,15
CC(=O)N1c2ccc(S(=O)(=O)N3CCCC3)cc2CC1C(=O)NCc1ccc(N(C)C)cc1 (stereo unspecified),x,6.6µM*,x,-5,-13%,9
O=C(COc1ccc(C(=S)N2CCOCC2)cc1Cl)Nc1ccccc1Cl,-8%,13%,-29%[46.1 µM],19*,29%,52*
Cc1ccc(NC(=S)NCC(C)C)cc1,2%,22%,1%,35*,21%,40*
O=C(O)CCCNC(=O)Nc1ccccc1,13%,-4%,20%,-5,11%,-14
[O-]c1c[n+](-c2ccc(-[n+]3cc([O-])on3)cc2)no1,10%,-1%,11%[46.1 µM],21*,6%,40
O=C(Nc1cccc(C(F)(F)F)c1)Nc1nnc(N2CCCCC2)s1,5%[46.1 µM],x,u,x,x,x
CCN=C1NN=C(c2cc(C)n(CCc3ccccc3)c2C)CS1,u,u,u,32*,u,62*
CC(C)(C)c1ccc(OCC(=O)N/N=C/C2CC=CCC2)cc1 (stereo unspecified),u,u,-25%,5,28%,3
CN1N=C(C(=O)Nc2ccc3c(c2)CCC3)CCC1=O,-7%[46.1 µM],121%,u,28*,70%,76*
COc1ccc(-c2nc(C#N)c(N3CCCCCC3)o2)cc1,-4%,x,u,17,u,31
COCCCn1c(SCC(=O)Nc2nnc(C)s2)nnc1-c1ccoc1C,-7%,-20%,-11%[46.1 µM],-1,x,-11
c1ccc2c(c1)ccc1nnc(-c3ccc4c(c3)OCO4)n12,19%,37%,-7%,12*,-7%,+
COC(=O)c1c(NC(=O)c2ccc(Br)o2)sc(C)c1C,13%,x,10%,1,56%,-16
CCOC(=O)CC1C(=O)NCCN1S(=O)(=O)c1ccc(Cl)cc1 (stereo unspecified),-3%,u,-12%,-4,u,-2
CCC(=O)N1CCc2cc(S(=O)(=O)NC(CC(C)C)C(=O)Nc3ccc(CC)cc3)ccc21 (stereo unspecified),-9%[46.1 µM],x,-4%[46.1 µM],x,x,x
O=C(Nc1ccc2c(c1)OCCO2)C1CCCN(S(=O)(=O)c2cccc3nsnc23)C1 (stereo unspecified),-30%,-46%,-4%,24*,x,39
CCc1ccc(Nc2nnc(SCC(=O)Nc3ccc(C(=O)O)cc3)s2)cc1,x,196%,x,-3,4.7µM*,-6
CCOc1ccc(/C=N/n2c(SC)nnc(C(C)(C)C)c2=O)cc1,10µM*,-7%,-3%,6,31%,17
SMILES,LASV entry inh,Pf growth 96h,Marburg entry inh,CHX counter,Pf growth 48h,Shiga toxin inh
C/C(=C\c1cccc(Cl)c1Cl)C(=O)c1c(C)cc(C)[nH]c1=O,x,19µM*,x,-3,0%,-16
CCC1Sc2ccc(S(=O)(=O)CCC(=O)Nc3ccc(OC(F)(F)F)cc3)cc2NC1=O (stereo unspecified),x,4%,x,4,u,-2
Cc1ccc(S(=O)(=O)CS(=O)(=O)c2ccc(C)cc2)cc1,15%[46.1 µM],x,1%,x,x,x
CCn1c(=O)c(C(=O)CN2c3ccccc3CC2C)c(N)n(Cc2ccccc2)c1=O (stereo unspecified),u,u,u,-4,u,-9
CCOc1ccccc1NC(=O)Nc1cccc(C(C)=O)c1,23%,-22%,-2%,8,x,11
O=C(N/N=C/c1ccc([N+](=O)[O-])o1)c1cc(-c2ccncc2)nc2ccccc12,u,0.93µM*,u,2,u,27
Oc1ccccc1CNc1ccc(OC(F)(F)F)cc1,-2%,u,-9%[46.1 µM],35*,u,55*
COc1ccc2sc(N(CCN(C)C)C(=O)c3ccc4ccccc4c3)nc2c1,x,97%,x,21*,8%,21
CCOC(=O)CCCNC(=O)CCNC(=O)c1ccc(OC)cc1,1%,47%,15%,-3,6%,2

# Screening data: PubChem BioAssay, National Center for Advancing Translational Sciences (NCATS)
